Records with an inconclusive call do not appear. Activity calls are given as the source filed them. Unless noted, calls come from the whole dose curve; as a rule, active = well fitted curve in the direction sought with a large enough effect in the repeat runs; inconclusive = weak or mixed curves; inactive = no such curve, though single readings can be large; an effect the other way counts as inactive or inconclusive.
How the values were obtained:
[1] = qHTS assay to identify small molecule agonists of the RXR signaling pathway - cell viability counter screen (AID 1159529);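 note: HEK 293T cells carrying an RXR-alpha UAS beta-lactamase reporter; series mostly up to about 77 µM; nearly all actives have a fitted effect of over 50% in size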
Procedure, shortened: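 In this parallel viability measure, GeneBLAzer RXR-alpha HEK 293T cells (2% charcoal-stripped FBS) were given a 5 hr preincubation, treated with compounds 16 hr at 37 C, and read by CellTiter-Glo luminescence.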

[2] = qHTS assay to identify small molecule antagonists of the retinoid acid receptor (RAR) signaling pathway - cell viability counter screen (AID 1159551); note: nearly all actives have a fitted effect of over 35% in size
Procedure, shortened: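 C3RL4 cells were seeded overnight at 37 C, then treated with compounds plus 1 uM (final) retinol for 6 h at 37 C. Viability was read as ATP by CellTiter-Glo luminescence after 30 min at room temperature.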

[3] = qHTS assay to identify small molecule antagonists of the retinoic acid receptor (RAR) signaling pathway (AID 1159552; note: nearly all actives have a fitted effect of over 50% in size)
Procedure, shortened: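 C3RL4 RARE-luc cells, overnight plating; retinol 1 uM final added right after compound; 6 hr 37 C; luciferase read at 30 min RT.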

[4] = qHTS assay to identify small molecule antagonists of the estrogen related receptor (ERR) signaling pathway from Tox21 library - cell viability counter screen (AID 1224834); note: nearly all actives have a fitted effect of over 30% in size; note: potency is the fitted concentration of half-maximal effect
Procedure, shortened: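 ERR reporter cells were plated 6 h before compound addition, then exposed to test compounds in DMSO for 17.5 h at 37 C. Viability was read as CellTiter-Fluor fluorescence after a 30-minute incubation at 37 C.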

[5] = molecular target: Luciferin 4-monooxygenase (Photinus pyralis) (UniProt P08659); test: qHTS assay to identify small molecule inhibitors of firefly luciferase (AID 1224835); note: nearly all actives have a fitted effect of over 25% in size; note: potency is the fitted concentration of half-maximal effect
Procedure, shortened: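 Quantitative HTS format; KM concentrations of both substrates. Purified P. pyralis FLuc activity quantified from luminescence images.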

[6] = qHTS assay to identify small molecule agonists of the constitutive androstane receptor (CAR) signaling pathway - cell viability counter screen (AID 1224836); note: series mostly up to about 92 µM; nearly all actives have a fitted effect of over 45% in size
Procedure, shortened: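 Using CellTiter-Fluor, viability of HepG2 cells harbouring hCAR and CYP2B6-2.2kb was measured following 23 h incubation with a 15-concentration compound series plus PK11195 (0.75 uM final).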

[7] = qHTS assay to identify small molecule antagonists of the constitutive androstane receptor (CAR) signaling pathway - cell viability counter screen (AID 1224837); note: series mostly up to about 92 µM; nearly all actives have a fitted effect of over 45% in size
Procedure, shortened: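 HepG2 cells stably expressing hCAR and a CYP2B6-2.2kb reporter were plated and pre-incubated 4 hr at 37 C/5% CO2, then given compounds at 15 concentrations plus 50 nM CITCO (final). After 23 hr, viability was read by CellTiter-Fluor fluorescence.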

[8] = molecular target: Nuclear receptor subfamily 1 group I member 3 (Homo sapiens) (UniProt Q14994); test: qHTS assay to identify small molecule antagonists of the constitutive androstane receptor (CAR) signaling pathway (AID 1224838); note: nearly all actives have a fitted effect of over 40% in size
Procedure, shortened: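 HepG2 cells stably co-transfected with hCAR and a CYP2B6-2.2kb luciferase reporter were seeded 4 h before compound addition at 15 concentrations. Cells were stimulated with 50 nM CITCO (final) for 24 h at 37 C; luciferase luminescence was then read.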

[9] = molecular target: Nuclear receptor subfamily 1 group I member 3 (Homo sapiens) (UniProt Q14994); test: qHTS assay to identify small molecule agonists of the constitutive androstane receptor (CAR) signaling pathway (AID 1224839);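 note: HepG2 cells stably carrying human CAR and a CYP2B6 luciferase reporter; series mostly up to about 92 µM; nearly all actives have a fitted effect of over 15% in size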
Procedure, shortened: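 Double-stable HepG2 cells (hCAR, CYP2B6-2.2kb) seeded 4 h before compound addition. Exposure 24 h with 0.75 uM PK11195 final. Luciferase detected by ONE-Glo.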

[10] = qHTS assay to identify small molecule antagonists of the estrogen related receptor signaling pathway with the pleiotropic PPARgamma coactivator (PGC) from Tox21 10K library - cell viability counter screen (AID 1224840; active = well fitted cell-killing curve with a large enough effect in the repeat runs, not every such curve was filed as active; note: nearly all actives have a fitted effect of over 40% in size)
Procedure, shortened: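 PGC/ERR cells were seeded at 2,000 cells/well and left 6 hours at 37 C/5% CO2 before pin-tool addition of compounds in DMSO. After 17.5 hours at 37 C, CellTiter-Fluor was added and fluorescence read 30 minutes later.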

[11] = qHTS assay to identify small molecule antagonists of the estrogen related receptor signaling pathway with the pleiotropic PPARgamma coactivator (PGC) from Tox21 10K library (AID 1224841; call rule not given here; note: series mostly up to about 92 µM; actives are mostly falling curves and most rising ones were filed inactive; nearly all actives have a fitted effect of over 50% in size)
Procedure, shortened: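 PGC/ERR reporter cells were seeded at 2,000 cells/well and held 6 hours at 37 C/5% CO2 before pin-tool addition of compounds in DMSO. After 18 hours at 37 C, One-Glo was added and luminescence read after 30 minutes at room temperature.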

[12] = qHTS assay to identify small molecule agonists of the estrogen related receptor signaling pathway with the pleiotropic PPARgamma coactivator (PGC) from Tox21 10K library (AID 1224842); note: nearly all actives have a fitted effect of over 15% in size
Procedure, shortened: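 PGC/ERR reporter cells (NTP line) were seeded 2,000 per well, rested 6 h at 37 C/5% CO2, then pin-dosed with compounds in DMSO for 18 h at 37 C; luciferase read by One-Glo luminescence after 30 min at room temperature.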

[13] = molecular target: Thyrotropin receptor (Homo sapiens) (UniProt P16473); test: qHTS assay to identify small molecule agonists of the thyroid stimulating hormone receptor (TSHR) signaling pathway (AID 1224843; calls by dose curve; note: nearly all actives have a fitted effect of over 45% in size)
Procedure, shortened: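 TSHR-expressing HEK293 cells (800 per well) were exposed to compounds for 30 min at room temperature. cAMP was then detected by HTRF competition with cAMP-d2 and anti-cAMP cryptate, read after 1 h at room temperature. Fifteen concentrations, triplicate.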

[14] = qHTS assay to identify small molecule agonists of the retinoic acid receptor (RAR) signaling pathway (AID 1159553); note: potency is the fitted concentration of half-maximal effect
Procedure, shortened: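 C3RL4 cells carrying a RARE luciferase reporter were plated overnight at 37 C, then exposed to compounds in DMSO for 6 hr at 37 C and 5% CO2. Luminescence was read 30 min after luciferase reagent addition at room temperature.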

[15] = qHTS assay to identify small molecule antagonists of the estrogen related receptor (ERR) signaling pathway - cell viability counter screen (AID 1224818);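 note: series mostly up to about 46 µM; viability measured after 17.5 h of compound exposure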
Procedure, shortened: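 ERR reporter cells plated 6 h at 37 C/5% CO2, then compounds in DMSO pin-transferred and incubated 17.5 h at 37 C. Viability read as CellTiter-Fluor fluorescence after 30 min at 37 C.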

[16] = qHTS assay to identify small molecule antagonists of the estrogen related receptor signaling pathway with the pleiotropic PPARgamma coactivator (PGC) cell viability counter screen (AID 1224822; note: series mostly up to about 46 µM)
Procedure, shortened: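 PGC/ERR cells were seeded at 2,000 cells/well, rested 6 h at 37 C/5% CO2, then given compounds in DMSO by pin tool and incubated 17.5 h at 37 C. Viability came from CellTiter-Fluor fluorescence after 30 min.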

Measured: Potency

Sequence of Thyrotropin receptor (Homo sapiens) (P16473 whole entry, looked up): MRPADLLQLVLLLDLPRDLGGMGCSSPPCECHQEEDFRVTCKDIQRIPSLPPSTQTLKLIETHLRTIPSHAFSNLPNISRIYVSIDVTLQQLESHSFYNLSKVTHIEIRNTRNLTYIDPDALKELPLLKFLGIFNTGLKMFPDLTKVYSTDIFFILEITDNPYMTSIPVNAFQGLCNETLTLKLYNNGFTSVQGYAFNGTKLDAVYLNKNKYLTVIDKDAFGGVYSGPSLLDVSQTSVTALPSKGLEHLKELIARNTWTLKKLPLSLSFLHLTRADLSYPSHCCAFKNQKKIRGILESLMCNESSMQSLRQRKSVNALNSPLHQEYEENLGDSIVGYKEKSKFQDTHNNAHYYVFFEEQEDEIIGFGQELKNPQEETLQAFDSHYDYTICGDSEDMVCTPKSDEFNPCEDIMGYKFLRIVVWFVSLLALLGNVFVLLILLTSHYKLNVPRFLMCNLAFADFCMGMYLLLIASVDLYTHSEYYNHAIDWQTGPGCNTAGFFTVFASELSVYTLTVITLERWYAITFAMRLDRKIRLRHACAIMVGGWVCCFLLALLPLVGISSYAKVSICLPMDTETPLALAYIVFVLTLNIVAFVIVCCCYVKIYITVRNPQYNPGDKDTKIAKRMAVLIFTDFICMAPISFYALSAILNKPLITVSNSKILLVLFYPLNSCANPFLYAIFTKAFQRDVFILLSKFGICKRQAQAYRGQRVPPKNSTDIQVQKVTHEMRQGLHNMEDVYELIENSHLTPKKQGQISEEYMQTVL
Sequence of Luciferin 4-monooxygenase (Photinus pyralis) (P08659 whole entry, looked up): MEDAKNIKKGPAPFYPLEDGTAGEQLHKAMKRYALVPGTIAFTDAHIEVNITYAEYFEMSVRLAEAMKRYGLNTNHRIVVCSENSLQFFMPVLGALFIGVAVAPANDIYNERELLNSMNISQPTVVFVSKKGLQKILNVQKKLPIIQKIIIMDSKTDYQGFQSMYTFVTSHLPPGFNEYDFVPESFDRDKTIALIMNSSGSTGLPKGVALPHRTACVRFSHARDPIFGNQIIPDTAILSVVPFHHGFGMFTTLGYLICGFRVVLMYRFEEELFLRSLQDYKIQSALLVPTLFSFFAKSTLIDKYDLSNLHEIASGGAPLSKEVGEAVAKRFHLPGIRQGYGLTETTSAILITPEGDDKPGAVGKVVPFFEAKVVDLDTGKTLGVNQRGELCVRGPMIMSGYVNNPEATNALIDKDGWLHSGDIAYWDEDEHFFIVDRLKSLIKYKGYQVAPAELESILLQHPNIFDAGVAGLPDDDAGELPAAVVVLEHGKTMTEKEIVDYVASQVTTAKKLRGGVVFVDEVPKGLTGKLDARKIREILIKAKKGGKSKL
Sequence of Nuclear receptor subfamily 1 group I member 3 (Homo sapiens) (Q14994 whole entry, looked up): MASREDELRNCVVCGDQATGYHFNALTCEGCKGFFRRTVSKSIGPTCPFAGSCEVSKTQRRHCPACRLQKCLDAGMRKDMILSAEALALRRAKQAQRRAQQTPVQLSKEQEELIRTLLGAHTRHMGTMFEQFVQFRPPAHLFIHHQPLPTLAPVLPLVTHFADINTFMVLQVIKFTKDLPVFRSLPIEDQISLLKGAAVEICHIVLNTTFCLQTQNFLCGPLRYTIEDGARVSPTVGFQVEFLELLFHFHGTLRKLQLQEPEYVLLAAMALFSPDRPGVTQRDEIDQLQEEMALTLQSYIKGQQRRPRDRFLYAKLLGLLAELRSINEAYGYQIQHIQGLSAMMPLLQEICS

CCCCOCCOC(=O)CCCCCCCCC(=O)OCCOCCCC
not listed: [13] | [14] | [15] | [16]
inactive: all other assays above

CC(C)c1ccc2ncccc2c1
active: [5] 31.7 µM
not listed: [13] | [14] | [15] | [16]
inactive: all other assays above

O=C(O)CC(C(=O)O)S(=O)(=O)O (configuration not stated)
not listed: [14] | [15] | [16]
inactive: all other assays above

C=CC(=O)OCCCl
inactive: [1] | [2] | [3] | [14] | [4] | [5] | [6] | [7] | [10]

CCCc1nn(C)c2c(=O)[nH]c(-c3cc(S(=O)(=O)N4CCN(C)CC4)ccc3OCC)nc12
not listed: [3] | [11] | [12]
inactive: all other assays above

CC1=NN(c2cc(S(=O)(=O)O)ccc2Cl)C(=O)C1N=Nc1ccccc1 (configuration not stated)
active: [14] 68.6 µM | [4] 48.6 µM
inactive: [1] | [2] | [3] | [8] | [9] | [13]

CCOC(=O)CCC(=O)OCC
not listed: [14] | [15] | [16]
inactive: all other assays above

O=Cc1cccc(Br)c1
not listed: [13] | [14] | [15] | [16]
inactive: all other assays above

Cc1ccc(C(=O)c2ccccc2)cc1
inactive: [1] | [2] | [3] | [4] | [6] | [7] | [8] | [10]
active: [5] 31.7 µM

CNC(=O)Nc1ccc(Cl)c(Cl)c1
active: [5] 56.4 µM
not listed: [9] | [11] | [12] | [14] | [15] | [16]
inactive: all other assays above

CCCCOC(=O)CCC(C)=O
not listed: [11] | [12] | [14] | [15] | [16]
inactive: all other assays above

CCCCOCCOC(=O)COc1cc(Cl)c(Cl)cc1Cl
not listed: [11] | [12] | [14] | [15] | [16]
inactive: all other assays above

CCCCCCC1CCC(=O)O1 (configuration not stated)
not listed: [14] | [15] | [16]
inactive: all other assays above

CC(C)(C)OC(=O)c1cccc(N)c1
active: [5] 57.9 µM
not listed: [11] | [12] | [13] | [14] | [15] | [16]
inactive: all other assays above

C[N+](C)(C)CCCCCCCCCC[N+](C)(C)C
not listed: [3] | [11] | [12]
inactive: all other assays above

CC(=O)c1cnccn1
not listed: [11] | [12] | [14] | [15] | [16]
inactive: all other assays above

CCC1C(=O)OCC1Cc1cncn1C (configuration not stated)
inactive: [1] | [2] | [3] | [14] | [5] | [6] | [7] | [13]

CCCCCCC#CC(=O)OC
not listed: [3] | [13] | [14] | [15] | [16]
inactive: all other assays above

COc1c(N2CCNC(C)C2)c(F)cc2c(=O)c(C(=O)O)cn(C3CC3)c12 (configuration not stated)
not listed: [3] | [11] | [12] | [13] | [15] | [16]
inactive: all other assays above

C[N+]1(C)CCCC(OC(=O)C(O)(c2ccccc2)c2ccccc2)C1 (configuration not stated)
inactive: [1] | [2] | [14] | [4] | [5] | [6] | [7] | [10]

Source: PubChem BioAssay (Tox21)
